Results from PubChem BioAssay (NCATS).
Records with an inconclusive call do not appear. The source made the active and inactive calls. Calls follow the shape of the dose curve; as a rule, active = well fitted curve in the direction sought with a large enough effect; inconclusive = small, poorly fitted or top-dose-only effect, or another doubt; inactive = no such curve, though single readings can be large; an effect the other way counts as inactive or inconclusive.

Assays:
[1] = target: Rap guanine nucleotide exchange factor 3 (Homo sapiens) (UniProt O95398); assay: Confirmatory qHTS for antagonist of cAMP-regulated guanine nucleotide exchange factor 3 (EPAC1) (AID 1645880); also: nearly all actives have a fitted effect of over 55% in size; also: potency is read from the fitted curve at half-maximal effect
Rap guanine nucleotide exchange factor 3 (Homo sapiens), sequence (O95398 whole entry, looked up): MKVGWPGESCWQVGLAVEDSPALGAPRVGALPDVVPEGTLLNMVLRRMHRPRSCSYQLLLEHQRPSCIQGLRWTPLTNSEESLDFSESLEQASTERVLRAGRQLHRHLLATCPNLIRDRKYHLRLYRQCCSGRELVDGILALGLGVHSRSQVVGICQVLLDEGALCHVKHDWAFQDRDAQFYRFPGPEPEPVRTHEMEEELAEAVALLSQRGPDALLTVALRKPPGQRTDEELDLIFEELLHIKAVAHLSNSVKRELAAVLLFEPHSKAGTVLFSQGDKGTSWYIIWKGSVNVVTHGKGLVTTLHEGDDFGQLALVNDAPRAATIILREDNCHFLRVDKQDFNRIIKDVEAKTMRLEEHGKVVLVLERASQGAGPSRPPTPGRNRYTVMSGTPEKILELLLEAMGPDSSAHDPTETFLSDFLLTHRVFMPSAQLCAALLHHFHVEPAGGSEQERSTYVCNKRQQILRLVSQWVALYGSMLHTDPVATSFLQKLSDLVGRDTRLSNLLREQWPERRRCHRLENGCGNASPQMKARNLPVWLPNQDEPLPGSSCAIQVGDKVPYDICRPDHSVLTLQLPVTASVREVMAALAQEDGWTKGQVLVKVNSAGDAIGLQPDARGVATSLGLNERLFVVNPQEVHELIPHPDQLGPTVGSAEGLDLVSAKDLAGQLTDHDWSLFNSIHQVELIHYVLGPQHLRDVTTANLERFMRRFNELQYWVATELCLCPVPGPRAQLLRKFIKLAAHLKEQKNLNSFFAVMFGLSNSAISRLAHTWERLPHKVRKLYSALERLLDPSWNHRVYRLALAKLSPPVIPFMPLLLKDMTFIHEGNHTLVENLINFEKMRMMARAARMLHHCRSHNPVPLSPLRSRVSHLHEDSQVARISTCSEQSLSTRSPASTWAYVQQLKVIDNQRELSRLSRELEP
How it was run: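 Released BODIPY-GDP fluoresces less than Rap1-bound BODIPY-GDP; the signal is followed at 480/540 nm at 5-min intervals over 30 min, after 5 min at room temperature. Reactions contain 100 nM EPAC1, 250 nM RAP1B-BODIPY-GDP and 50 uM GDP; results are normalized to ATA and DMSO.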

[2] = target: Rap guanine nucleotide exchange factor 3 (Homo sapiens) (UniProt O95398); assay: Confirmatory qHTS for agonist of cAMP-regulated guanine nucleotide exchange factor 3 (EPAC1) (AID 1645881); also: nearly all actives have a fitted effect of over 75% in size; also: potency is read from the fitted curve at half-maximal effect;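 as to activation: EPAC1 catalysed release of BODIPY-GDP from Rap1B seen as fluorescence loss; 100% = effect of cAMP agonist control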
[3] = target: Rap guanine nucleotide exchange factor 4 (Homo sapiens) (UniProt Q8WZA2); assay: Confirmatory qHTS for agonist of cAMP-regulated guanine nucleotide exchange factor 4 (EPAC2) (AID 1645884);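 also: nucleotide exchange releases bodipy-GDP from Rap1 and this lowers its fluorescence; nearly all actives have a fitted effect of over 65% in size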; also: potency is read from the fitted curve at half-maximal effect; as to activation: % is scaled to controls: 0 for no effect and ±100 for the full control effect
Rap guanine nucleotide exchange factor 4 (Homo sapiens), sequence (Q8WZA2 whole entry, looked up): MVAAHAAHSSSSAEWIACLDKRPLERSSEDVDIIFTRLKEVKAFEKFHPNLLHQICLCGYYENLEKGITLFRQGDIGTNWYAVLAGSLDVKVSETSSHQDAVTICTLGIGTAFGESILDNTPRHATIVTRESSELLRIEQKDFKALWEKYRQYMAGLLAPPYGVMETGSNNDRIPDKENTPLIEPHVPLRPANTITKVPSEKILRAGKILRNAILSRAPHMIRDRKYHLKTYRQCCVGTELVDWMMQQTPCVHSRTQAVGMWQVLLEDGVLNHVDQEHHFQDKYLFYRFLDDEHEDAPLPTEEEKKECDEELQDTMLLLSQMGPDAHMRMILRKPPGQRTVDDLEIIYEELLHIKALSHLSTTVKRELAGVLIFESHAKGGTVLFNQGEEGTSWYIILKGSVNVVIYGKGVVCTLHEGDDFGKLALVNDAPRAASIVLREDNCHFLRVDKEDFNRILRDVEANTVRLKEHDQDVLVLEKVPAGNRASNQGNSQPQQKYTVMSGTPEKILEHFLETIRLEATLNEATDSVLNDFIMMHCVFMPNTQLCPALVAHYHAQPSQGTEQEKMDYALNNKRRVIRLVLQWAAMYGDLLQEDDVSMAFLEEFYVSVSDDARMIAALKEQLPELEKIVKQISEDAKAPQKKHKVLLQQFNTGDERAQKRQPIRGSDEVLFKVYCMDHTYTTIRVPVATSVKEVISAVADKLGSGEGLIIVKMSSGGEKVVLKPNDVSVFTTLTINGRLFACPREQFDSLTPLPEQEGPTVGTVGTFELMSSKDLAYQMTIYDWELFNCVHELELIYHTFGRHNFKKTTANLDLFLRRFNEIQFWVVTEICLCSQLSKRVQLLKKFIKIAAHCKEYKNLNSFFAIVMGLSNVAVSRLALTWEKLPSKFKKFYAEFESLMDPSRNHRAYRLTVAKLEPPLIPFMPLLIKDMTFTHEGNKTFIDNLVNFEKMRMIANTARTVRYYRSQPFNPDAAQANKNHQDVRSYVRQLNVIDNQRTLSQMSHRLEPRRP

[4] = target: Rap guanine nucleotide exchange factor 4 (Homo sapiens) (UniProt Q8WZA2); assay: Confirmatory qHTS for antagonist of cAMP-regulated guanine nucleotide exchange factor 4 (EPAC2) (AID 1645885); also: nearly all actives have a fitted effect of over 25% in size; also: potency is read from the fitted curve at half-maximal effect; as to activity change, negative = inhibition: % is scaled to controls: 0 for no effect and ±100 for the full control effect
[5] = target: Rap guanine nucleotide exchange factor 3 (Homo sapiens) (UniProt O95398); assay: Counterscreen qHTS for antagonist of cAMP-regulated guanine nucleotide exchange factor 3 (EPAC1) (AID 1645888); also: % of control where 0% means no effect
How it was run: (§1)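 Rap1B-BODIPY-GDP 250 nM + GDP 50 uM; cpds 7-pt, final 9.74 nM–152 uM (activator mode) or from 7.32 nM upwards (inhibitor mode); RT; FI 480/540 nm at 5 and 30 min, then ± cAMP, reread.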

[6] = target: Rap guanine nucleotide exchange factor 3 (Homo sapiens) (UniProt O95398); assay: Counterscreen qHTS for agonist of cAMP-regulated guanine nucleotide exchange factor 3 (EPAC1) (AID 1645889); also: nearly all actives have a fitted effect of over 40% in size; also: potency is read from the fitted curve at half-maximal effect; as to activation: % of control where 0% means no effect
How it was run: as §1

Clc1ccc(-c2cc3ccccc3nc2N2CCOCC2)cc1
inactive: Potency [1] | Potency [2] | Potency [3] | Potency [4] | Potency [5] | Potency [6]

COc1cccc(C2=NN(C(C)=O)C(c3cccs3)C2)c1 (stereo not drawn)
inactive: Potency [1] | Potency [2] | Potency [3] | Potency [4] | Potency [5] | Potency [6]

CCCn1c(N)c(C(=O)CSc2n[nH]c(-c3ccc(C)cc3)n2)c(=O)[nH]c1=O
inactive: Potency [1] | Potency [2] | Potency [3] | Potency [4] | Potency [5] | Potency [6]

COCOCCn1cc(CN2CCS(=O)(=O)N(Cc3ccc(-c4ccc(Cl)cc4)cc3)C(CC(C)C)C2=O)nn1 (stereo not drawn)
inactive: Potency [1] | Potency [2] | Potency [3] | Potency [4] | Potency [5] | Potency [6]

CN(C)c1ccccc1C(=O)N1CCCC(C(=O)c2ccc3ccccc3c2)C1 (stereo not drawn)
inactive: Potency [1] | Potency [2] | activation [3] 10.4% [at 17.1 µM, percent relative to cAMP agonist control] | Potency [4] | activity change, negative = inhibition [5] -1.02% [at 30.8 µM] | activation [6] 21.4% [at 30.8 µM]

Nc1ccc2ccccc2c1C(=O)c1ccccc1
inactive: Potency [1] | Potency [2] | Potency [3] | Potency [4] | Potency [5] | Potency [6]

CC(/C=C1\SC(=S)N(NS(=O)(=O)c2ccccc2)C1=O)=C\c1ccccc1
active: Potency [1] 22.4 µM
inactive: Potency [2] | activation [3] 7.93% [at 17.1 µM, percent relative to cAMP agonist control] | Potency [4] | activity change, negative = inhibition [5] -10.4% [at 30.8 µM] | activation [6] 7.68% [at 30.8 µM]

CCOc1cc(/C=C2\C(=N)N3N=C(S(=O)(=O)CC)SC3=NC2=O)ccc1OC(=O)c1ccco1
active: Potency [1] 30.1 µM
inactive: Potency [2] | Potency [3] | Potency [4] | Potency [5] | Potency [6]

COc1cccc(/C=C2\SC(=S)N(NS(=O)(=O)c3ccccc3)C2=O)c1OC
active: Potency [1] 33.8 µM | Potency [4] 37.9 µM
inactive: Potency [2] | Potency [3] | Potency [5] | Potency [6]

Cc1ccc(CNC(=O)C(=O)NCCC2CCCCN2S(=O)(=O)c2cccs2)cc1 (stereo not drawn)
inactive: Potency [1] | Potency [2] | activation [3] -1.43% [at 17.1 µM, percent relative to cAMP agonist control] | Potency [4] | activity change, negative = inhibition [5] -26.3% [at 30.8 µM] | activation [6] 20.6% [at 30.8 µM]

CCc1ccc(-c2nc(CS(=O)CC(=O)NCc3cccnc3)c(C)o2)cc1 (stereo not drawn)
inactive: Potency [1] | Potency [2] | Potency [3] | Potency [4] | Potency [5] | Potency [6]

Cc1[nH]c(C)c2c(=O)n(Cc3ccc(Cl)cc3)ncc12
inactive: Potency [1] | Potency [2] | Potency [3] | Potency [5] | Potency [6]
active: Potency [4] 15.1 µM

Cc1ccc(-n2nc3c(=O)n(CCCC(=O)NCc4ccccc4F)nc(C)c3c2C)cc1
inactive: Potency [1] | Potency [2] | Potency [3] | Potency [4] | Potency [5] | Potency [6]

COc1ccccc1Cn1c(=O)oc2ccc(C)cc21
inactive: Potency [1] | Potency [2] | Potency [3] | Potency [4] | Potency [5] | Potency [6]

CCCCC(Sc1nc2cc3c(cc2c(=O)n1CCCC(=O)NCc1ccc2c(c1)OCO2)OCO3)C(=O)OCC (stereo not drawn)
inactive: Potency [1] | Potency [2] | Potency [3] | outcome [4] inactive [at 12.7 µM] | Potency [5] | Potency [6]

CCC1CCCCN1CCCNC(=O)c1ccc(CS(=O)(=O)Cc2ccccc2F)o1 (stereo not drawn)
inactive: Potency [1] | Potency [2] | Potency [3] | Potency [4] | Potency [5] | Potency [6]

CCOC(=O)c1cc2n(c1N)-c1ccccc1C2=O
inactive: Potency [1] | Potency [5]
active: Potency [2] 100 µM | Potency [3] 100 µM | Potency [4] 23.9 µM | Potency [6] 31.6 µM

COc1ccc(/C=C(\NC(=O)c2cccs2)C(=O)Nc2ccc(C)cc2)cc1OC
inactive: Potency [2] | Potency [3] | Potency [4] | Potency [5] | Potency [6]
active: Potency [1] 47.8 µM

Cc1nc2cc(NC(=O)CCS(=O)(=O)c3ccccc3)ccc2s1
inactive: Potency [1] | Potency [2] | activation [3] -6.47% [at 17.1 µM, percent relative to cAMP agonist control] | Potency [4] | activity change, negative = inhibition [5] -11.5% [at 30.8 µM] | activation [6] 14.1% [at 30.8 µM]

CCN(CC)c1ccc2oc(=O)c(C)nc2c1
active: Potency [2] 100 µM | Potency [3] 100 µM | Potency [4] 75.7 µM | Potency [6] 39.8 µM
inactive: Potency [1] | Potency [5]

CC(/C=C1\SC(=S)N(C(C(=O)O)C(C)C)C1=O)=C\c1ccccc1 (stereo not drawn)
inactive: Potency [2] | Potency [3] | Potency [4] | Potency [5] | Potency [6]
active: Potency [1] 47.8 µM

CCOC(=O)C1CCCN(C(=O)C(C)(C)Oc2ccc(Cl)cc2)C1 (stereo not drawn)
inactive: Potency [1] | Potency [2] | Potency [3] | Potency [4] | Potency [5] | Potency [6]

O=C1NN(c2ccccc2)C(=O)/C1=C/c1ccc(Sc2cccc3ccccc23)o1
inactive: Potency [2] | activation [3] 3.36% [at 17.1 µM, percent relative to cAMP agonist control] | Potency [4] | activity change, negative = inhibition [5] -8.41% [at 30.8 µM] | activation [6] 23.8% [at 30.8 µM]
active: Potency [1] 17.8 µM

CN(C)c1ccc(/C=C/c2nc3ccccc3c(=O)n2-c2ccc(C(=O)O)cc2)cc1
inactive: Potency [2] | Potency [3] | Potency [5]
active: Potency [1] 75.7 µM | Potency [4] 67.5 µM | Potency [6] 39.8 µM

CN(C)c1ccc(C(O)c2cc3ccccc3s2)cc1 (stereo not drawn)
inactive: Potency [1] | Potency [2] | Potency [3] | Potency [4] | Potency [5] | Potency [6]

O=C(OCc1c(-c2ccccc2)ncc2ccccc12)c1ccco1
inactive: Potency [1] | Potency [2] | Potency [3] | Potency [4] | Potency [5] | Potency [6]

CC1CCCCC1NC(=O)COC(=O)c1c2c(nc3ccccc13)/C(=C/c1ccco1)CC2 (stereo not drawn)
active: Potency [1] 75.7 µM
inactive: Potency [2] | Potency [3] | Potency [4] | Potency [5] | Potency [6]

Cc1cc(C)c2c(CN3CCCCC3)cc(=O)oc2c1
inactive: Potency [1] | Potency [2] | Potency [3] | Potency [4] | Potency [5] | Potency [6]

CN(C)C(=S)Oc1ccccc1-c1ccccc1OC(=S)N(C)C
inactive: Potency [1] | Potency [2] | Potency [3] | Potency [4] | Potency [5] | Potency [6]

c1ccc2c(c1)oc1c(-c3ccc4nccn4c3)cccc12
inactive: Potency [1] | Potency [2] | activation [3] 0% [at 17.1 µM, percent relative to cAMP agonist control] | Potency [4] | activity change, negative = inhibition [5] -16.8% [at 30.8 µM] | activation [6] 14.4% [at 30.8 µM]

CC1=CC=CC2=NC(=O)CC(C)(C(=O)N(CC(=O)NC(C)C)C3CCCC3)N12 (stereo not drawn)
inactive: Potency [1] | Potency [2] | activation [3] 3.39% [at 17.1 µM, percent relative to cAMP agonist control] | Potency [4] | activity change, negative = inhibition [5] -13.5% [at 30.8 µM] | activation [6] 26.5% [at 30.8 µM]

NS(=O)(=O)c1ccc(NC(=O)Cc2c(F)cccc2Cl)cc1
inactive: Potency [1] | Potency [2] | Potency [3] | Potency [4] | Potency [5] | Potency [6]

Nc1c(-c2nc(-c3cccs3)no2)nnn1-c1cccc(Cl)c1
inactive: Potency [1] | Potency [2] | Potency [3] | outcome [4] inactive [at 12.7 µM] | Potency [5] | Potency [6]

Cc1ccccc1-c1cc(C(=O)NCc2ccc3c(c2)OCO3)n(CC2CC(c3cccnc3)=NO2)n1 (stereo not drawn)
inactive: Potency [1] | Potency [2] | Potency [3] | Potency [4] | Potency [5] | Potency [6]

COc1cn(CC(=O)Nc2cccc(C)c2C)c(CN2CCCCC2)cc1=O
inactive: Potency [1] | Potency [2] | Potency [3] | Potency [4] | Potency [5] | Potency [6]

CCCc1nn2c(=O)cc(COC(=O)c3cccc(NC(=O)CCc4ccccc4)c3)nc2s1
inactive: Potency [1] | Potency [2] | Potency [3] | Potency [4] | Potency [5] | Potency [6]

O=[N+]([O-])c1cc([N+](=O)[O-])c2nonc2c1Nc1ccc(O)cc1
active: Potency [1] 75.7 µM | Potency [4] 42.6 µM
inactive: Potency [2] | Potency [3] | Potency [5] | Potency [6]

COc1ccc(CC(=O)Nc2nc(-c3cccnc3)cs2)cc1
inactive: Potency [1] | Potency [2] | activation [3] 15.1% [at 17.1 µM, percent relative to cAMP agonist control] | Potency [4] | activity change, negative = inhibition [5] -4.63% [at 30.8 µM] | activation [6] -9.76% [at 30.8 µM]
